Most compounds without a hit are left out; they make up all but 1% or so of the library.
Mtb BioA inh: M. tuberculosis BioA enzyme inhibitors, primary screen, biochemical, plate reader, single point, HTS | 7,8-diaminopelargonic acid synthase BioA (Mycobacterium tuberculosis) | purified M. tuberculosis BioA enzyme | inhibition, % at 9.99 µM | 0.096% of 360,000 active | AID 602481, 2012; in the data active = inhibition above about 40%
TcdB inh: TcdB glycohydrolase inhibitors, primary screen, biochemical, single point, plate reader | AID 652162, 2013 | Toxin B (Clostridioides difficile), P18177 | 0.24% of 350,000 active | TcdB glycohydrolase enzymatic assay | inhibition, % at 9.99 µM; in the data active = inhibition above about 10%
Target sequence (P18177 whole entry, looked up): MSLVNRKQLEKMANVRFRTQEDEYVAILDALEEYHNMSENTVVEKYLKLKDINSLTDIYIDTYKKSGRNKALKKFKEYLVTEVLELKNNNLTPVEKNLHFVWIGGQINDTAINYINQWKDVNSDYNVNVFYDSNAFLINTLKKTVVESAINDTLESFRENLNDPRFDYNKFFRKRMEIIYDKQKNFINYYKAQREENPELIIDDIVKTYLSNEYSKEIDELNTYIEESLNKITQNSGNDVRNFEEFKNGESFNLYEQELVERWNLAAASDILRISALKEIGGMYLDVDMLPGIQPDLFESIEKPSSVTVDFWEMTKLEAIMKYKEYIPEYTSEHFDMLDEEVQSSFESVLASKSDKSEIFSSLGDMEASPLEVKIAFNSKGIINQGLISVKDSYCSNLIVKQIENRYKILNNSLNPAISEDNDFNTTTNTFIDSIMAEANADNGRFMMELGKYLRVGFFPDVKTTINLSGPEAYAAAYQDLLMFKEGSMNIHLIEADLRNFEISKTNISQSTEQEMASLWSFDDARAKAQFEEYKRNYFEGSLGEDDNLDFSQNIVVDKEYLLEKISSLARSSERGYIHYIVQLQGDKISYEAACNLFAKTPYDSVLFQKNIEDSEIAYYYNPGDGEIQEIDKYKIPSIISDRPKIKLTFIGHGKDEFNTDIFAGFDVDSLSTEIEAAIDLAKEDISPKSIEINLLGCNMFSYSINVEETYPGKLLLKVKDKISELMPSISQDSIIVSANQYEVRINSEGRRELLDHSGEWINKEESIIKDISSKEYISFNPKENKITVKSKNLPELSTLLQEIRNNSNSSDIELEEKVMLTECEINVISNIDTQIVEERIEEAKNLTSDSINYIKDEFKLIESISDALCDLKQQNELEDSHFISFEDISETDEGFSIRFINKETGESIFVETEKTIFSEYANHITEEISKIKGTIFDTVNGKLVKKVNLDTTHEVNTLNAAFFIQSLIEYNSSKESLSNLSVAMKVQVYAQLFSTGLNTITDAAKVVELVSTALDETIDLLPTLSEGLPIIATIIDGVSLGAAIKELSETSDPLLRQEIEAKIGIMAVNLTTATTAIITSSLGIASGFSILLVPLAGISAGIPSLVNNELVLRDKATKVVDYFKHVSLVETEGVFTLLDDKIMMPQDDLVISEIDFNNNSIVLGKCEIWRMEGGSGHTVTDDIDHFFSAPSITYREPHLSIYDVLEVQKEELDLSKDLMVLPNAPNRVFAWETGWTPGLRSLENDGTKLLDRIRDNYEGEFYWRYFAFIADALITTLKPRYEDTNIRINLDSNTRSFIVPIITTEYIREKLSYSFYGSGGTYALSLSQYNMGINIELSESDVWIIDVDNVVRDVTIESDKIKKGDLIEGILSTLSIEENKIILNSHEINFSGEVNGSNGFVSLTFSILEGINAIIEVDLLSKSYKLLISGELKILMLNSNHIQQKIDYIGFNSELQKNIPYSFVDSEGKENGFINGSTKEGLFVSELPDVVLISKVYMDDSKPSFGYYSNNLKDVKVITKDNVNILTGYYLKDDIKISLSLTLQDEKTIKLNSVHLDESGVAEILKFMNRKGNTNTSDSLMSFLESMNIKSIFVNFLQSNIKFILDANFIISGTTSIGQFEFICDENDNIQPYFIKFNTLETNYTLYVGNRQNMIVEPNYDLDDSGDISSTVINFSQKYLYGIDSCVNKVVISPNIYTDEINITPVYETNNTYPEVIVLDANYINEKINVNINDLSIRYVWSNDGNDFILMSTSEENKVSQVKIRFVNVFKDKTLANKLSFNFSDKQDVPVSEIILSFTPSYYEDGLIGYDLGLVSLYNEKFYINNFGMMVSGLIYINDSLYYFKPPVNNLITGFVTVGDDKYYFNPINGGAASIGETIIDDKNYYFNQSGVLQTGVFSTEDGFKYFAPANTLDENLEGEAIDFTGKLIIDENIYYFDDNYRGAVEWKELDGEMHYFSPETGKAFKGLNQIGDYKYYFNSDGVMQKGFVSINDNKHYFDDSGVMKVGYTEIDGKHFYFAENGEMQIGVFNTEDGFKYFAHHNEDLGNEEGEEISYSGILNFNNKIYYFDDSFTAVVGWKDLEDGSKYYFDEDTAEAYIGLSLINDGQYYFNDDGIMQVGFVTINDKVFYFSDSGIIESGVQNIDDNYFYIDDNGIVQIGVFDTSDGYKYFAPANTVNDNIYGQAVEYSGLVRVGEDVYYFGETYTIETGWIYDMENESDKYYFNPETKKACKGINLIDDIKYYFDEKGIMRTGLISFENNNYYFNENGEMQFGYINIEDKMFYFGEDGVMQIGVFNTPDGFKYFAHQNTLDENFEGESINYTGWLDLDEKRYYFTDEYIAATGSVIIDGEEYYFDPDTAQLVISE
PrP UTR inh: inhibition of PrP 5' UTR reporter expression. cell-based PrP 5' UTR mRNA reporter, plate reader. inhibition, % (test concentration not listed). 0.35% of 340,000 active. AID 488862, 2010; in the data active = inhibition above about 52%; also: 0 = median of the neutral control wells
PriA SSB inh: inhibitors of Klebsiella pneumoniae PriA binding to SSB C-terminal tail, primary screen, biochemical, AlphaScreen; inhibition, % at 33 µM; PriA–SSB C-terminal tail interaction (Klebsiella pneumoniae); AlphaScreen SSBct-PriA binding, biotinylated peptide; 0.6% of 430,000 active; in the data active = inhibition mostly above about 37%, no sharp cut-off; inactive = mostly below about 20%;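 also: plate controls were negative control peptide for no effect and reference peptide for full effect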
FadD28 FP inh: inhibitors of FadD28 bisubstrate probe binding, primary screen, biochemical, fluorescence polarization, single point | Mycobacterium tuberculosis FadD28 fatty-acid-AMP ligase | inhibition, % at 12.5 µM | 0.22% of 360,000 active | AID 588549, 2011; in the data active = inhibition above about 8.5%, passing the limit was not always enough
Mtb hypoxia inh: PubChem AID 1159583. fluorescence inhibition, % (no concentration beside the values). 0.1% of 300,000 active. M. tuberculosis hypoxia-regulated fluorescent reporter, fluorescence; in the data active = fluorescence inhibition mostly above about 23%, no sharp cut-off; inactive = mostly below about 17%
Numbers without * were called inactive; i = inactive; x = not tested or not shown; ! = not active in a repeat.

SMILES	Mtb BioA inh	TcdB inh	PrP UTR inh	PriA SSB inh	FadD28 FP inh	Mtb hypoxia inh
CCCCNc1c(-c2cccc(-c3ccc(OC)cc3)c2)nc2cc(C)ccn12	-3	-6	-10	53*	-4	11
O=C(NC(=S)NNC(=O)c1ccccc1O)c1cccs1	-3	2	9	45*	-1	2
Cc1ccc2sc(NNC(=O)c3nc4ccccc4s3)nc2c1C	x	x	x	58*	x	x
CCOc1ccccc1C1CC(=O)Nc2cc(C)c(C)cc21 (stereo unspecified)	-1	1	-10	-4	-5	9
Cc1cc(C(c2ccc(O)cc2)c2cc(C)c(O)cc2C)c(C)cc1O	-1	1	-8	6	0	-13
Cc1cc(C(=O)COC(=O)c2cc(O)c3ccccc3c2O)c(C)n1CC1CCCO1 (stereo unspecified)	-2	x	-18	12	2	8
Nc1ccccc1Nc1cccc(C(F)(F)F)c1	x	0	-25	43*	0	1
CN(Cc1ccccc1)C(=O)c1ccc(NC(=O)Cc2ccc(NC(=O)C3CCCN(C(=O)C4CCCC4)C3)cc2)cc1 (stereo unspecified)	0	0	-21	-11	-1	-1
CCSc1ccc2c(c1)N(CCCN1CCN(C)CC1)c1ccccc1S2	4	-20	-15	43*	-2	17
N#CC1=C(N)Oc2c(ccc3cccnc23)C1c1cccnc1 (stereo unspecified)	0	x	-13	88*	-3	10
CN(C)CCOc1ncnc2c1oc1ccccc12	-1	x	-7	-7	-4	5
Cc1noc(C)c1NC(=O)N(C)C[C@H]1Oc2ccc(NS(C)(=O)=O)cc2C(=O)N([C@H](C)CO)C[C@H]1C	-2	0	x	x	x	x
O=C1NC2C(=CC(O)C(O)C2O)c2cc3c(cc21)OCO3 (stereo unspecified)	x	-11	3	-12	-6	x
CC(=O)N1CCc2c(sc(NC(=O)Cc3ccc(F)cc3)c2C(N)=O)C1	1	0	-2	0	-2	0
O=C(CCCS(=O)(=O)c1ccc(Cl)cc1)Nc1nc(-c2ccccn2)cs1	x	x	x	33*	x	x
CC(C)c1ccc(OCC(=O)N2CCN(c3nccn3C)CC2)cc1	x	x	x	2	x	x
CC(=O)c1cccc(NC(=O)c2onc(C)c2Cl)c1	1	2	-24	115*	-3	6
CO[C@@H]1CN(C)C(=O)c2cc(NC(C)=O)ccc2OC[C@@H](C)N(Cc2cc(-c3ccccc3)on2)C[C@H]1C	1	0	x	x	x	x
CCN(CCNC(=O)C1CCCN(Cc2nc(-c3ccc(OC)cc3)oc2C)C1)c1ccccc1 (stereo unspecified)	0	x	-5	48*	-2	-8
C=CCN=c1scc(-c2ccccc2)n1N=Cc1ccccn1	x	x	x	46*	x	18
O=C(O)c1cccc(NN=Cc2ccc(-c3ccccc3)cc2)c1	x	x	x	-7	x	4
O=C(NCCN1Cc2cc(Cl)ccc2OCC1=O)c1cnccn1	x	x	x	50*	x	x
O=C(Cn1c(=O)oc2cc(S(=O)(=O)N3CCCC3)ccc21)N1CCN(C2CCCCC2)CC1	2	0	-46	-29	-3	5
Fc1ccc(NC(=S)Nc2ccc3nccnc3c2)cc1	x	6	-33	45*	-2	0
O=C(Nc1c(-c2ccccc2)nc2ccccn12)c1cccs1	x	x	-15	-1	0	17
SMILES	Mtb BioA inh	TcdB inh	PrP UTR inh	PriA SSB inh	FadD28 FP inh	Mtb hypoxia inh
COc1ccc(Cl)cc1C(=O)Nn1c(C)nc2ccccc2c1=O	-1	x	-18	-10	-2	2
CC(=O)Nc1ccc(NC(=O)c2ccc(S(=O)(=O)N(C)c3ccccc3)cc2)cc1	2	1	-11	4	-1	2
COc1ccc(S(=O)(=O)n2ccc(-c3cnc(-c4ccccc4)s3)n2)cc1	-3	x	-36	-20	-2	2
CC1CC(C)CN(c2oc(-c3ccccc3F)nc2C#N)C1 (stereo unspecified)	2	2	-14	50*	x	2
Cc1ccc(Nc2cc(C)nc3c(C)c(C)cc([N+](=O)[O-])c23)cc1	x	x	x	66*	x	x
C[C@H](NC(=O)c1ccco1)C(=O)Nc1nc(-c2ccccn2)cs1	x	-10	-8	53*	-9	8
